Sampled rows, rich in hits. Any-hit rate of the full collection: about 4.2%.
Mtb betalactam = beta-lactam sensitization of Mtb H37Rv | M. tuberculosis H37Rv growth with meropenem, percent inhibition | AID 434955 | inhibition, % at 25 µM | 0.27% of 330,000 active; call rule not given here;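 note: growth measured after seven days incubation then overnight dye step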
CCHFV vOTU inh = CCHFV vOTU protease inhibition; Pep-AMC fluorescence; 0.55% of 370,000 active; inhibition, % at 11.5 µM
FBA Mtb inh = Mtb fructose-bisphosphate aldolase inhibition. P9WQA3. purified M. tuberculosis FBA, fluorescence read-out. inhibition, % at 1 µM. 2.3% of 360,000 active. AID 588726; in the data active = inhibition above about 27%
RecA splice inh = inhibitors of M. tuberculosis RecA intein splicing; P9WHJ3; cell-free RecA intein splicing, fluorescence; inhibition, % (test concentration not listed); 0.75% of 290,000 active; in the data active = inhibition above about 30%; inconclusive = no clear call, values can overlap the other calls
Target sequence (P9WHJ3 whole entry, looked up, canonical isoform): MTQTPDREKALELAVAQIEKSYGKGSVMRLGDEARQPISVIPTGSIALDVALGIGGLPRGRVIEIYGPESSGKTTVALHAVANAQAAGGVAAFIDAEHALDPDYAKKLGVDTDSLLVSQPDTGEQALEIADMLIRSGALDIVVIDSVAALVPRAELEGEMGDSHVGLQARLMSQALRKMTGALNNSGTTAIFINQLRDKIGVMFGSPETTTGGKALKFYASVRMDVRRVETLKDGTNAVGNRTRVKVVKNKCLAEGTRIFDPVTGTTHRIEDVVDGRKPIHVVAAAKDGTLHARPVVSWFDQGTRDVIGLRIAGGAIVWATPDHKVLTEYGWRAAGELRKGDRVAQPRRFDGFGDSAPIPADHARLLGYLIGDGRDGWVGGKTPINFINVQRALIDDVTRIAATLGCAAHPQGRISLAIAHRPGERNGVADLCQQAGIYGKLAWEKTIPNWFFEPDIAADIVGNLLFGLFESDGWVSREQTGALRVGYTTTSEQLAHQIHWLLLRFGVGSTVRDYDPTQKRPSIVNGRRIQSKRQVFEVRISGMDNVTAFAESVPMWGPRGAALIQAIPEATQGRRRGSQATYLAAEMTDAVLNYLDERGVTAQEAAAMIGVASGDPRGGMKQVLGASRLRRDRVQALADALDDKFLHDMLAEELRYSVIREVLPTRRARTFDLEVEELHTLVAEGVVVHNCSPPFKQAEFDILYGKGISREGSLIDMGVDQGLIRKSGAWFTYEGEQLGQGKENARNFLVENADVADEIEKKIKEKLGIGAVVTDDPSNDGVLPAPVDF
GDH-TPI counter = GDH-TPI coupled enzyme inhibition counter-screen. GDH-TPI coupled enzyme counterscreen, NADH absorbance. inhibition, % at 4.8 µM. 1.2% of 360,000 active. AID 588335
Each line names hits and unclear results; the compound was inactive in the other large screens. Cut-off read from the data, not from the text of the source, unless noted: active = inhibition above about 30%; inactive = the rest.

C=CCC12C[C@@]3(O[C@H](c4ccc(C(F)(F)F)cc4)N=C3C[C@H](c3ccc(OC)cc3)[C@H]1C)N(Cc1ccc3c(c1)OCO3)C2=O	none (no result: Mtb betalactam, FBA Mtb inh, RecA splice inh, GDH-TPI counter)
O=C(O)c1ccc(N/N=C/C(Br)=C/c2ccccc2)cc1	GDH-TPI counter 65.8
CCOC(=O)C1CCCN(C(=O)c2cccc3ccccc23)C1 (configuration not stated)	none
CCOC(=O)c1ccc(-n2c(CN3CCC(O)CC3)nc3ccc([N+](=O)[O-])cc3c2=O)cc1	GDH-TPI counter 45.5
Cc1nc(N2CCN(C)CC2)c2sc(=S)n(-c3ccccc3)c2n1	GDH-TPI counter 38
C=CCOC(=O)N[C@H](c1ccccc1)[C@H](C)/C=C/CC(=O)OC	none (no result: Mtb betalactam, FBA Mtb inh, RecA splice inh, GDH-TPI counter)
O=C(Nc1ccc(C(=O)O)cc1)/C(=C\C=C\c1ccccc1)NC(=O)c1ccc(Br)cc1	GDH-TPI counter 31
O=C(CSc1c2c(nc3cc(Cl)ccc13)CCCC2)NCCN1CCOCC1	none
COc1ccccc1C(=O)CSc1nnc(-c2ccncc2)n1-c1ccc(Cl)cc1	none (no result: Mtb betalactam, FBA Mtb inh, RecA splice inh, GDH-TPI counter)
O=C(N/N=C/c1cc(Cl)c(O)c(Cl)c1)c1cc2c(ccc3ccccc32)o1	Mtb betalactam inconclusive, GDH-TPI counter 32 (no result: RecA splice inh)
C=CCNc1oc(-c2cccc3ccccc23)nc1C#N	FBA Mtb inh active
CCOC(=O)c1sc(/N=C/N(C)C)nc1C	GDH-TPI counter 31
N[C@H](C(=O)N[C@@H](Cc1ccccc1)C(=O)N1CCC2CCN(S(=O)(=O)c3ccccc3)CC21)c1ccccc1 (some centres not stated)	none (no result: Mtb betalactam, FBA Mtb inh, RecA splice inh, GDH-TPI counter)
COc1ccc(/C=N/Nc2nnc(-c3ccccc3)c(=O)[nH]2)cc1	GDH-TPI counter 35.4
N/C(=N\N=C\c1ccc(O)cc1O)N[N+](=O)[O-]	GDH-TPI counter 36.1
Cn1c(=O)c2cc(NC(=S)NCc3ccccc3F)ccc2n1Cc1ccccc1	none (no result: Mtb betalactam, RecA splice inh)
CC1CCN(CCCNC(=O)CCNC(=O)Cn2cnc3ccccc3c2=O)CC1	none
CCOC(=O)N1CCN(C(=O)CCSc2ccc(C)cc2)CC1	none
C#CCNC(=O)C[C@H]1C[C@@]2(C(=O)OC)C(=C[C@H](C(C)C)O[C@@H]2C2CC2)N(Cc2cccc3ccccc23)C1=O	none (no result: Mtb betalactam, FBA Mtb inh, RecA splice inh, GDH-TPI counter)
C=CCOC(=O)N1CCN(C(=O)c2ccc3c(c2)nc(C)n3C2CCCC2)CC1	none (no result: Mtb betalactam, FBA Mtb inh, RecA splice inh, GDH-TPI counter)
CCOC(=O)c1ccc(Oc2c(C)oc3c(CN4CCN(C)CC4)c(O)ccc3c2=O)cc1	FBA Mtb inh 157
Cc1ccccc1CN1CCCCC(NC(=O)c2ccccc2)C1=O (configuration not stated)	none (no result: Mtb betalactam, FBA Mtb inh, RecA splice inh, GDH-TPI counter)
COC(=O)C1CCN(C(=O)C2CC(=O)N(c3ccc(OC)cc3)C2c2ccc(OC)cc2)CC1 (configuration not stated)	none (no result: Mtb betalactam, FBA Mtb inh, RecA splice inh, GDH-TPI counter)
O=c1cc(CN2CCN(S(=O)(=O)c3ccc4c(c3)OCCO4)CC2)c2ccc(O)cc2o1	FBA Mtb inh 199
O=C(Nc1ccc2nc(-c3ccc(Br)o3)[nH]c2c1)c1ccco1	GDH-TPI counter 39.8
COc1ccc(C=Nc2cccc3c(=O)[nH][nH]c(=O)c23)c2ccccc12	GDH-TPI counter 31
Cn1c(/C=N/NC(=O)c2ccccc2)nc2ccccc21	GDH-TPI counter 47
COc1ccc(N=Cc2c(O)cc(C)oc2=O)cc1	none
CCOC(=O)C1CCN(C=Nc2cc(C)on2)CC1	FBA Mtb inh active
O=C(NC1CC1)c1ccc(-c2cnc3cccnn23)cc1	FBA Mtb inh active (no result: Mtb betalactam, RecA splice inh)
COC(=O)C1CN(Cc2cn(Cc3ccccc3)nn2)CCS(=O)(=O)N1Cc1ccc(C)cc1 (configuration not stated)	none (no result: Mtb betalactam, FBA Mtb inh, RecA splice inh, GDH-TPI counter)
O=c1oc2ccccc2cc1-c1nc2c(s1)CCc1ccccc1-2	none
COc1cc2cc(C(c3nnnn3C3CCCC3)N3CCCCC3)c(=O)[nH]c2cc1OC (configuration not stated)	none
CCOC(=O)c1[nH]c2ccccc2c1NC(C)=O	none
COc1cc(Cn2c3ccc(NC(=O)CC(C)C(F)(F)F)cc3c(=O)n2C)ccc1F (configuration not stated)	FBA Mtb inh 174 (no result: Mtb betalactam, RecA splice inh)
CCS(=O)(=O)Nc1ccc2c(c1)C(=O)N(C)[C@@H]1CC[C@H](CC(=O)NCCOC)O[C@H]1CO2	none (no result: Mtb betalactam, FBA Mtb inh, RecA splice inh, GDH-TPI counter)
CCOC(=O)c1ccc(N=Nc2c(C)[nH]n(-c3ccccc3)c2=O)cc1	none
Cc1nc2c(C#N)cnn2c2c1CCN(Cc1ccccc1)N2C	GDH-TPI counter 43.9
N#C/C(=C(/O)COC(=O)CSc1ccc2ccccc2c1)c1nc2ccccc2[nH]1	GDH-TPI counter 38
O=C(N/N=C/C(Br)=C/c1ccccc1)C(O)c1ccccc1 (configuration not stated)	GDH-TPI counter 43.5
CC(=O)Oc1ccc(/C=C(\NC(=O)c2cccc(Br)c2)C(=O)Nc2ccc(C(=O)O)cc2)cc1	GDH-TPI counter 32
Clc1cccc(-c2ccc(/C=N/n3cnnc3)o2)c1	GDH-TPI counter 50
Cc1ccc2nsnc2c1NS(=O)(=O)c1c(C)ccc2nsnc12	RecA splice inh 36
COc1cccc(-c2nn(C)c3sc(C(=O)NCc4ccc(C)cc4)cc23)c1	none
CC(=O)N1CCCN(C(=O)CN2C(=O)CC(C)(C)S(=O)(=O)c3ccccc32)CC1	none (no result: Mtb betalactam, FBA Mtb inh, RecA splice inh, GDH-TPI counter)
COc1ccc(C(=O)Nc2ccc(-c3ccc(C)o3)cc2)cc1S(=O)(=O)N1CCOCC1	GDH-TPI counter 38
COc1cc(/C=N/Nc2nc3ccccc3o2)cc(OC)c1O	GDH-TPI counter 31
CSc1nc(NCC(C)O)c2c3c(sc2n1)CN(C)CC3 (configuration not stated)	FBA Mtb inh 113
C=CCn1c(CC(=O)OC)csc1=Nc1ccc(C(C)=O)cc1	GDH-TPI counter 31
CC1(C)Cc2c(C#N)c(SCc3ccccc3)nc(N3CCOCC3)c2CO1	GDH-TPI counter 75 (no result: Mtb betalactam)
COc1ccc(NC(=O)CSc2ccc(-c3sc(C)nc3C)nn2)cc1	none
CS(=O)(=O)C1=NN2C(=N)/C(=C\c3ccc(OC(=O)c4ccco4)cc3)C(=O)N=C2S1	RecA splice inh 37
CCCNC(=O)c1oc2ccc3c(c2c1C)C=CC(C)(C)O3	none
CCOc1ccc(-c2ccc3nnc(SCC(=O)NCC4CCCO4)n3n2)cc1 (configuration not stated)	none
CCCCOCCCNC(=O)C[C@H]1C[C@@]2(C(=O)OC)C(=C[C@H](COCc3ccccc3)O[C@@H]2C)N(Cc2ccc(Cl)cc2Cl)C1=O	none (no result: Mtb betalactam, FBA Mtb inh, RecA splice inh, GDH-TPI counter)
COc1ccccc1-c1c(C)oc2c(CN3CCCC(C)C3)c(O)ccc2c1=O (configuration not stated)	FBA Mtb inh active (no result: Mtb betalactam)
O=C(N/N=C/C(Br)=C/c1ccccc1)C1CC1	none (no result: RecA splice inh)
N=c1c(S(=O)(=O)c2ccc(Cl)cc2)cc2c(=O)n3ccccc3nc2n1CCc1ccccc1	none
Cc1ccc(S(=O)(=O)c2cc3c(=O)n4ccccc4nc3n(C)c2=N)cc1C	none
BrC(/C=C\c1ccccc1)=N/Nc1nc(N2CCOCC2)nc(N2CCOCC2)n1	GDH-TPI counter 45
Cc1nc(Cl)cc(N/N=C/c2ccc(O)cc2O)n1	GDH-TPI counter 59 (no result: RecA splice inh)
CCOc1cc(/C=C2/C(=N)N3C(=NC2=O)SN=C3S(=O)(=O)C(C)C)ccc1OC(=O)c1ccco1	RecA splice inh 32
Cc1c(C)c2ccc(O)c(CN3CCN(C)CC3)c2oc1=O	FBA Mtb inh active
C/C=C(\C)c1nnc(NC(=O)c2ccco2)s1	GDH-TPI counter 33
Clc1ccc(-c2nnc(SCc3cccc4ccccc34)n2-c2ccc(Cl)cc2)cc1	none (no result: Mtb betalactam, FBA Mtb inh, RecA splice inh, GDH-TPI counter)
Cc1nc(C)c(C(=O)N/N=C/c2cn(C)c3ccccc23)s1	GDH-TPI counter 34

High-throughput results as filed in PubChem BioAssay.
